Assay [1] deals with Paired box protein Pax-6 (Homo sapiens) (UniProt P26367). Kind of assay: ATG_Pax6_CIS: Attagene CIS-FACTORIAL HepG2 Assay for human Paired Box 6 (PAX6) (AID 2282956). Particulars: HepG2 CIS-FACTORIAL PAX6 reporter transcription, RNA readout; actives raise or lower the signal. A digest of the protocol: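 Transient MRTU transfection of HepG2 → compound exposure 24 h → TriZol RNA, oligo(dT) RT → PCR, 6-FAM primer extension, HpaI cut → capillary electrophoresis; activity fitted both directions against DMSO.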

Assay [2] in a line: ATG_PXRE_CIS: Attagene CIS-FACTORIAL HepG2 Assay for human Pregnane X Receptor Element (PXRE) (AID 2282957). Particulars: HepG2 Attagene CIS-FACTORIAL PXRE reporter, mRNA; actives raise or lower the signal. A digest of the protocol: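 Transfect HepG2 with MRTUs (cis promoter elements); dose chemical, incubate 24 h; isolate RNA, RT with oligo(dT), PCR, 6-FAM label, HpaI cut, CE. Gain/loss fit vs DMSO.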

Assay [3] is described as follows: ATG_RORE_CIS: Attagene CIS-FACTORIAL HepG2 Assay for human RAR-related Orphan Receptor Element (RORE) (AID 2282959). Particulars: HepG2 Attagene cis-factorial RORE reporter, mRNA; actives raise or lower the signal. A digest of the protocol: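 Transfect HepG2 with MRTUs; treat 24 h; extract RNA; RT with oligo(dT); PCR with reporter-specific primers; 6-FAM primer extension; HpaI digest 2 h at 37 C; capillary electrophoresis. Fit vs DMSO, bidirectional.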

Assay [4] in a line: ATG_Sox_CIS: Attagene CIS-FACTORIAL HepG2 Assay for human SRY-box transcription factor (SOX) (AID 2282960). Particulars: HepG2 Attagene cis-factorial SOX reporter, mRNA; actives raise or lower the signal. Summed up: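 Fluorescence-labelled cDNA fragments from reporter transcripts, sized by CE, give the signal. Cells: HepG2, transiently transfected with cis-regulated reporter units. Exposure 24 h; DMSO negative control; bidirectional curve fitting.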

The target of assay [5] is Transcription factor Sp1 (Homo sapiens) (UniProt P08047). The experiment in a line: ATG_Sp1_CIS: Attagene CIS-FACTORIAL HepG2 Assay for human Specificity Protein 1 (Sp1) (AID 2282961). Particulars: HepG2 Sp1 cis-reporter transcription, actives raise or lower the signal. Summed up: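 Chemicals are dosed onto HepG2 cells transfected with multiple cis-promoter reporter constructs, and after 24 h reporter RNA is reverse-transcribed, PCR-amplified and resolved by capillary electrophoresis for fluorescence quantitation; activity is scored up or down against DMSO.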

Assay [6] can be described thus: ATG_SREBP_CIS: Attagene CIS-FACTORIAL HepG2 Assay for human Sterol Regulatory Element Binding (SREBP) (AID 2282962). Particulars: HepG2 Attagene cis-factorial SREBP reporter, mRNA; actives raise or lower the signal. Summed up: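 Transfected HepG2 (cis-regulated reporter library, endogenous TFs) → compound 24 h → total RNA → oligo(dT) RT → reporter-specific PCR → FAM primer extension, HpaI cut → CE fluorescence. Fit bidirectional vs DMSO.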

Assay [7] addresses Signal transducer and activator of transcription 3 (Homo sapiens) (UniProt P40763). Kind of assay: ATG_STAT3_CIS: Attagene CIS-FACTORIAL HepG2 Assay for human Signal Transducer and Activator of Transcription 3 (STAT3) (AID 2282963). Particulars: HepG2, Attagene cis-factorial STAT3 reporter transcription; actives raise or lower the signal. A digest of the protocol: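 Values derive from bidirectional fits relative to DMSO of reporter mRNA levels, measured by RT-PCR with capillary electrophoresis, in HepG2 cells carrying transiently transfected cis-regulated reporter units and exposed 24 h.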

Assay [8] in a line: ATG_TA_CIS: Attagene CIS-FACTORIAL HepG2 Assay for human TA Basal Promoter (AID 2282964). Particulars: HepG2 Attagene CIS-factorial TA basal promoter reporter; actives raise or lower the signal. A digest of the protocol:
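Read-out: fluorescent reporter-transcript fragments resolved by capillary electrophoresis after RT-PCR and HpaI digestion. Source: HepG2 cells carrying transiently transfected multi-reporter cis constructs, treated 24 h. Endpoint fitted bidirectionally relative to DMSO.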

Assay [9] in a line: ATG_TCF_b_cat_CIS: Attagene CIS-FACTORIAL HepG2 Assay for human T-Cell-Factor with beta-catenin (TCF/b-cat) (AID 2282965). Particulars: HepG2 TCF/beta-catenin cis-reporter transcription, actives raise or lower the signal. Summed up: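 HepG2, transient MRTU transfection, cis-element-driven reporters (endogenous TFs). 24 h compound exposure. Readout: reporter mRNA by RT-PCR + 6-FAM primer extension, HpaI digest, capillary electrophoresis. Gain/loss fit vs DMSO baseline.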

Assay [10] has as its target Estrogen receptor (Homo sapiens) (UniProt P03372). Kind of assay: ATG_ERa_TRANS: Attagene TRANS-FACTORIAL HepG2 Assay for human Estrogen Receptor alpha (ERa) (AID 2282970; active = hit-call score of the fitted dose curve at least 0.9, where 1 is the maximum). Particulars: HepG2 Attagene TRANS ERa GAL4 reporter, mRNA. Summed up: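 Human liver HepG2, transient transfection of multiple GAL4-UAS reporter units; TRANS format (exogenous NR-Gal4 chimera). 24 h dosing. Readout: reporter mRNA, RT-PCR, 6-FAM primer extension, HpaI digest, capillary electrophoresis. Positive direction vs DMSO.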

In assay [11] the target is X-box-binding protein 1 (Homo sapiens) (UniProt P17861). The experiment in a line: ATG_Xbp1_CIS: Attagene CIS-FACTORIAL HepG2 Assay for human X-box Binding Protein 1 (XBP1) (AID 2282972). Particulars: HepG2 XBP1 cis-element reporter, Attagene multiplex; actives raise or lower the signal. A digest of the protocol:
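HepG2, transient MRTU transfection (cis-promoter driven), 24 h compound exposure. Total RNA → oligo(dT) RT → PCR → 6-FAM labeling → HpaI cut → CE. Bidirectional fit vs DMSO.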

Assay [12] can be described thus: ATG_GAL4_TRANS: Attagene TRANS-FACTORIAL HepG2 Assay for GAL4 (Internal Marker) (AID 2282976; active = hit-call score of the fitted dose curve at least 0.9, where 1 is the maximum). Particulars: HepG2 Attagene TRANS GAL4 internal marker reporter. A digest of the protocol:
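First, HepG2 cells were transfected with reporter units under GAL4-UAS control. Next, they were treated with chemical for 24 h. Finally, RNA was reverse-transcribed, PCR-amplified, FAM-labelled and resolved by capillary electrophoresis, with induction scored against DMSO.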

The nature of assay [13]: ATG_TAL_CIS: Attagene CIS-FACTORIAL HepG2 Assay for human TAL Basal Promoter (AID 2282966).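 Also: background control endpoint measuring basal TAL promoter reporter mRNA not a specific factor.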 Particulars: HepG2 Attagene cis-factorial TAL promoter reporter; actives raise or lower the signal. Summed up:
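Fluorescence of labelled reporter cDNA fragments, resolved by capillary electrophoresis, gave the readout. Human HepG2 liver cells carried transiently transfected cis-element reporter units and were treated for 24 hours; activity was fitted bidirectionally against DMSO.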

Assay [14] is described as follows: ATG_TGFb_CIS: Attagene CIS-FACTORIAL HepG2 Assay for human Transforming Growth Factor (TGF) (AID 2282967). Particulars: HepG2 Attagene CIS TGFb reporter, mRNA transcription; actives raise or lower the signal. A digest of the protocol: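 Transient MRTU transfection of HepG2 (FuGene 6). Dose 24 h. TriZol RNA, oligo(dT) RT, PCR, 6-FAM primer extension, HpaI cut, CE. Bidirectional fit, DMSO = baseline.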

The nature of assay [15]: ATG_VDRE_CIS: Attagene CIS-FACTORIAL HepG2 Assay for human Vitamin D Receptor Element (VDRE) (AID 2282968). Particulars: HepG2 VDRE cis-reporter transcription, actives raise or lower the signal. Summed up:
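Cell-based multiplexed reporter format in human liver HepG2 cells, 24 h post-dose. Fluorescence from capillary electrophoresis of reporter cDNA gives the signal, with DMSO as negative control and baseline.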

Assay [16] deals with Nuclear receptor subfamily 1 group I member 3 (Homo sapiens) (UniProt Q14994). The experiment in a line: ATG_CAR_TRANS: Attagene TRANS-FACTORIAL HepG2 Assay for human Constitutive Androstane Receptor (CAR) (AID 2282969; active = hit-call score of the fitted dose curve at least 0.9, where 1 is the maximum;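 also: activators raise reporter mRNA above DMSO so AC50 marks induction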). Particulars: HepG2 Attagene TRANS-FACTORIAL CAR reporter. Summed up:
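HepG2 cells transiently transfected with GAL4-UAS reporter units; TRANS format reads activity of exogenous chimeric NR-Gal4 protein. After 24 h dosing, reporter mRNA quantified by RT-PCR, 6-FAM labelling and capillary electrophoresis; gain of signal fitted against DMSO.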

The nature of assay [17]: ATG_M_19_TRANS: Attagene TRANS-FACTORIAL HepG2 Assay for M19 Transcription Factor (Internal Marker) (AID 2282974; active = hit-call score of the fitted dose curve at least 0.9, where 1 is the maximum). Particulars: HepG2 Attagene TRANS-FACTORIAL M19 internal marker reporter. A digest of the protocol:
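Multiplexed TRANS format: HepG2 liver cells bearing transient GAL4-UAS reporter units, chemical treatment 24 h, reporter transcripts quantified by RT-PCR plus capillary electrophoresis. DMSO defines baseline.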

Molecules are shown by their SMILES. Results filed as inconclusive are left out. Active and inactive are the calls of the source. The calls were made as follows, unless noted: active = hit-call score of the fitted dose curve at least 0.9, where 1 is the maximum; inactive = score below 0.9.

Sequence of X-box-binding protein 1 (Homo sapiens) (P17861 whole entry, looked up): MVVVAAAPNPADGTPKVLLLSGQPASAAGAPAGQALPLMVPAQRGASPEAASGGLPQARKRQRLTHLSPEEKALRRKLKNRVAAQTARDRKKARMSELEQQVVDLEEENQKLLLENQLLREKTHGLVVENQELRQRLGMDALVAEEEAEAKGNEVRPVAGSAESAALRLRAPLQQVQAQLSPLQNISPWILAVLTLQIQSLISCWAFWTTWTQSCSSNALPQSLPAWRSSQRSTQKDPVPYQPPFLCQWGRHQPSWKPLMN
Sequence of Paired box protein Pax-6 (Homo sapiens) (P26367 whole entry, looked up): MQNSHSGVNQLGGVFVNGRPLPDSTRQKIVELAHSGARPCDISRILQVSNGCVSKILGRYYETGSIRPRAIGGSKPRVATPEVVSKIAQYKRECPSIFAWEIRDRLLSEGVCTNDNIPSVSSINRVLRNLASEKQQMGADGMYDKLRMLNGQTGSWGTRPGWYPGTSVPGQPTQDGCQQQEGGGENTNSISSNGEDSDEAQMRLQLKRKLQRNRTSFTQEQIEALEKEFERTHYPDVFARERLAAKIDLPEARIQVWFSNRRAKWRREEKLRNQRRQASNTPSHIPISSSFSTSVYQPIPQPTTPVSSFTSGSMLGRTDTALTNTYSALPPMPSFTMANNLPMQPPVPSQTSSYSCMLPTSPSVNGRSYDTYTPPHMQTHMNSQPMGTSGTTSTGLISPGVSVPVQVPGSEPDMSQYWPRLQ
Sequence of Transcription factor Sp1 (Homo sapiens) (P08047 whole entry, looked up): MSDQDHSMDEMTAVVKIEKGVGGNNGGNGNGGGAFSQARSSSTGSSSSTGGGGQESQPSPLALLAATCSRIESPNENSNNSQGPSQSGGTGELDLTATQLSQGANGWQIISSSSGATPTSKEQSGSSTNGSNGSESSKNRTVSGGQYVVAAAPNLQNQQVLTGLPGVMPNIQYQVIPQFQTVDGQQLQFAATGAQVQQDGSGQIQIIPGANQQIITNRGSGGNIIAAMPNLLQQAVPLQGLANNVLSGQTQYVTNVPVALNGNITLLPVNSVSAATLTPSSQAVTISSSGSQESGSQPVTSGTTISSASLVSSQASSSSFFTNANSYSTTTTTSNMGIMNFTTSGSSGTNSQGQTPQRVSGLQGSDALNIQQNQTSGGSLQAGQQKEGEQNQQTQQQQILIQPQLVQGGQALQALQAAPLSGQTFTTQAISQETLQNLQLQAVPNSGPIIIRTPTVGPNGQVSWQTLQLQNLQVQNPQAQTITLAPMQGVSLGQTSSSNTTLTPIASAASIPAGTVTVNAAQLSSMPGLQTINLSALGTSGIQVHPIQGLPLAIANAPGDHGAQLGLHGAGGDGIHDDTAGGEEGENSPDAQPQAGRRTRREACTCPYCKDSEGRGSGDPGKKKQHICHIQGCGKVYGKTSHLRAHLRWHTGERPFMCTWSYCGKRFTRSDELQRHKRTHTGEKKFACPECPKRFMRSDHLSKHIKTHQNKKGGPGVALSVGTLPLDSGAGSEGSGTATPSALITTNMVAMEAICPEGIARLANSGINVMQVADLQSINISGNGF
Sequence of Signal transducer and activator of transcription 3 (Homo sapiens) (P40763 whole entry, looked up): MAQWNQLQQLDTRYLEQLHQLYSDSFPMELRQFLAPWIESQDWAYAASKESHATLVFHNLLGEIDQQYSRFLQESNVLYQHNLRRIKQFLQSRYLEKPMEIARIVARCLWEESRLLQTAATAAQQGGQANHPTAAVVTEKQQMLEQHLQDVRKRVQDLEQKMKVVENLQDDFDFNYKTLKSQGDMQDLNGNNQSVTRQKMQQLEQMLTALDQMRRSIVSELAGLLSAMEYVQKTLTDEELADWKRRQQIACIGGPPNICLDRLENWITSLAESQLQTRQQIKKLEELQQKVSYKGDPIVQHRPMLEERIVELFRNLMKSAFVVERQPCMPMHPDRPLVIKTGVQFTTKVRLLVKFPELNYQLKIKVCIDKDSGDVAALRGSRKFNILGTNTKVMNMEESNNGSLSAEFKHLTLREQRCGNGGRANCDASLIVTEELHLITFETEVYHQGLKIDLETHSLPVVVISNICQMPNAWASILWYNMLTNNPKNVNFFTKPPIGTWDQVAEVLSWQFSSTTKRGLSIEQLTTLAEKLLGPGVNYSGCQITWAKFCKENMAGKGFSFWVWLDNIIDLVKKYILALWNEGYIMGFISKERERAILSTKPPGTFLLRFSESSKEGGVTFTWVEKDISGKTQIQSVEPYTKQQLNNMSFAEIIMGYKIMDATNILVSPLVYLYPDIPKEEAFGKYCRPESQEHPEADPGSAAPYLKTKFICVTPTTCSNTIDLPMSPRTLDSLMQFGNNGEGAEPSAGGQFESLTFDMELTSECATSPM
Sequence of Estrogen receptor (Homo sapiens) (P03372 whole entry, looked up, the tested form may be a part): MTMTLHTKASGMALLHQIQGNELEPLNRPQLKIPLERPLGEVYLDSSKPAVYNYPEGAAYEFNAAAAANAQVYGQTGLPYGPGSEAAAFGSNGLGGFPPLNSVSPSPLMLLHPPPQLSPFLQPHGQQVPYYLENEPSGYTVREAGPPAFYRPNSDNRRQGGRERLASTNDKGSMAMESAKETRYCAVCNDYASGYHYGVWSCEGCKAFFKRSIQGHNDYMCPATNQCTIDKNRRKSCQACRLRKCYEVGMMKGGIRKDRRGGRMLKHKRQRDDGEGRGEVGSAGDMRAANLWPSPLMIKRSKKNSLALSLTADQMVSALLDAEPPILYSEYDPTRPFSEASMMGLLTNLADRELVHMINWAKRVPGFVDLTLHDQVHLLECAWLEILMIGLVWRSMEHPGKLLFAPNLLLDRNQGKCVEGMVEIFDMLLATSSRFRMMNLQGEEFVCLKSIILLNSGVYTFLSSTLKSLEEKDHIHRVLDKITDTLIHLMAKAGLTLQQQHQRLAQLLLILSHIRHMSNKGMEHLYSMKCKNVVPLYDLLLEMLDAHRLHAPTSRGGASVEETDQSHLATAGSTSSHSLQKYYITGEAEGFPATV
Sequence of Nuclear receptor subfamily 1 group I member 3 (Homo sapiens) (Q14994 whole entry, looked up, the tested form may be a part): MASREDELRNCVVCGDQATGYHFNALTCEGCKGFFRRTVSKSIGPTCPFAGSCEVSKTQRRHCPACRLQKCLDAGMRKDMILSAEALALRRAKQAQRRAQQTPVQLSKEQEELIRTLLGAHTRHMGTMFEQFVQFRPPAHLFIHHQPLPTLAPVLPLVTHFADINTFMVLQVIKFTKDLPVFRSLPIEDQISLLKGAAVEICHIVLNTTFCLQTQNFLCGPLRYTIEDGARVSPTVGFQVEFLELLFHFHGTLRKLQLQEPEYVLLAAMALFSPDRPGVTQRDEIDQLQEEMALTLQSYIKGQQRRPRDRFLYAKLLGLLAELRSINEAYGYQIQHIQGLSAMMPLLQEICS

`CC(C)(C)C1CCCCC1=O` (configuration not stated): the result in assay [1], in assay [3], in assay [4], in assay [5], in assay [6] and in [7] was inactive. For the same molecule, the molecule was classed as inactive in assay [8], in [9], in assay [10], in [11] and in assay [12]. Also, the AC50 in [2] is 76.6 µM (active).
With `CC(C)c1ccc2c(c1)CC[C@H]1[C@](C)(CN)CCC[C@]21C`, the AC50 is 6.4 µM (active) in assay [1]; 6.13 µM (active) in assay [4]; 5.65 µM (active) in [9]; 5.66 µM (active) in [15]; 5.24 µM (active) in [11]. Also, the call in [2], in assay [5], in assay [6], in assay [7], in [8] and in [13] was inactive. In addition, the call in [14] and in assay [10] was inactive.
With `C=CC(=O)OCCOC(=O)C=C`, the AC50 was 14.9 µM (active) in assay [1]; 26.5 µM (active) in [2]; 27.3 µM (active) in assay [3]; 25.3 µM (active) in assay [5]; 10.5 µM (active) in [15]. Also, the outcome in assay [4], in [6], in assay [13], in assay [14] and in assay [11] was inactive.
For the molecule `CC1OC1C1CCC2(C)OC2C1` (configuration not stated), the outcome in assay [1], in [3], in [4], in [5], in assay [6] and in assay [7] was inactive. The result in assay [8], in [9], in [14], in [15], in [16] and in assay [10] was inactive. Also, the result in assay [11], in [17] and in assay [12] was inactive. Further, the AC50 in assay [2] is 36.7 µM (active).
Consider `C=C(C)C(=O)OCCO`, for which the result in assay [1], in [2], in assay [3], in assay [4], in [5] and in assay [6] was inactive. The call in assay [7], in assay [8], in assay [9], in assay [14], in assay [15] and in assay [16] was inactive. For the same molecule, the call in [10], in [11], in [17] and in assay [12] was inactive.

As usually defined, the AC50 is the midpoint of the concentration-response curve, whichever way the signal moves.
